Data published in PubChem BioAssay AID485341 (National Center for Advancing Translational Sciences (NCATS), 2010).
Screen size: about 330,000 compounds; about 1,700 (0.52%) were called active. Entries that show only a call come without a potency. Calls come from the whole dose curve; as a rule, active = well fitted inhibition curve with a large enough effect; inconclusive = small, poorly fitted or top-dose-only effect; inactive = no such curve, though single readings can be large or run the other way. The full list was thinned out, with actives kept by preference.

These molecules were tested against Beta-lactamase (Escherichia coli (strain K12)) (UniProt P00811) (assay: qHTS Inhibitors of AmpC Beta-Lactamase (assay without detergent)). Conditions: AmpC nitrocefin hydrolysis, absorbance 480 nm, 0.0001% Triton; series mostly up to 57.1 µM.
Summary of the method: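 AmpC (5.3 nM in the dispensed reagent) in 20 mM phosphate pH 7.0 with 0.01% (detergent screen) or 0.0001% Triton X-100 was preincubated with compounds for 15 min at room temperature. Nitrocefin was then added from an 800 uM solution, and hydrolysis was followed at 480 nm.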
Note: nearly all actives have a fitted effect of over 20% in size.
Potency is the fitted concentration of half-maximal effect.

Chain of Beta-lactamase (Escherichia coli (strain K12)) (P00811 whole entry, looked up): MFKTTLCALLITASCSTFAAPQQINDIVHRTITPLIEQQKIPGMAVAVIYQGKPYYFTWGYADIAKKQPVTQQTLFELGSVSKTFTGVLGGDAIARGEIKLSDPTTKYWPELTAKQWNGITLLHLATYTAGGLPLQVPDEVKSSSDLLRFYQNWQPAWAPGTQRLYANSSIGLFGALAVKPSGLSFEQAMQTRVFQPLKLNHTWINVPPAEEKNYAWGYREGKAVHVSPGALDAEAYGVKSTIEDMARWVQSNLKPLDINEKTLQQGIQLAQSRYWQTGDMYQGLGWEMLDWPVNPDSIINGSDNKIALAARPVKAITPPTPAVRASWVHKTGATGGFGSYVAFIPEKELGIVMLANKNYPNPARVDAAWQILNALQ

SMILES	Potency
CCOC(CNC(=O)C(=O)NCC(c1ccco1)N1CCN(c2ccc(OC)cc2)CC1)OCC (configuration not stated)	inactive
CCOC(=O)N1CCN(Cc2oc(CO)cc(=O)c2O)CC1	inactive
COc1cc2c(-c3ccc4c(c3)OCO4)c(-c3ccsc3)oc(=O)c2cc1OC	inactive
Cn1nnnc1SCC(=O)Nc1cccc(S(=O)(=O)N2CCCCC2)c1	inactive
N/C(=N\S(=O)(=O)c1ccc(Cl)cc1)N1CCOCC1	inactive
CCn1c(SCC(=O)Nc2ccc(OC)c(OC)c2)nnc1-c1c[nH]c2ccccc12	0.631 µM (active)
Cc1cc(=O)[nH]c(SCc2cc(Cl)ccc2OC(F)F)n1	inactive
N#CCC(=O)Nc1ccc(C(=O)OCC(=O)Nc2sc3c(c2C#N)CCCC3)cc1	14.1 µM (active)
CCC(C)Cn1c(O)cc2nn(-c3nc4ccccc4s3)c(=O)c-2c1C (configuration not stated)	17.8 µM (active)
CCOc1c2ccc(C(=O)NCc3ccc(OC(F)(F)F)cc3)cc2nn1C	inactive
O=C(CSc1ccccc1)Nc1cccc(S(=O)(=O)N2CCCCC2)c1	inactive
Cc1ccc(C(=O)N/C(=C\c2ccco2)C(=O)NC2CCS(=O)(=O)C2)cc1 (configuration not stated)	inactive
Cc1ncn2cc(-c3ccc(Cl)cc3Cl)[nH]c(=O)c12	inactive
O=C(NCc1ccc(Cl)cc1)C1CCN(S(=O)(=O)c2cccs2)CC1	inactive
Cc1nnc(SCC2=C(C(=O)O)N3C(=O)C(NC(=O)Cn4nc(C)c(Cl)c4C)C3SC2)s1 (configuration not stated)	inactive
Cc1cccc(C(C)C)c1NC(=O)COC(=O)C1CC(=O)N(Cc2ccccc2)C1 (configuration not stated)	inactive
COc1ccc(-c2nc(CCNC(=O)c3ccc(Br)o3)cs2)cc1	44.7 µM (active)
CSc1ccc(S(=O)(=O)Nc2cccc(F)c2)cc1	0.251 µM (active)
Nc1nc2n(n1)C(c1ccco1)CC(c1ccc(Cl)c(Cl)c1)N2 (configuration not stated)	inactive
Nc1cc(N)nc(SCC(=O)Nc2cccc(S(=O)(=O)N3CCCCC3)c2)n1	25.1 µM (active)
O=C(CSc1nnc2ccccn12)c1ccccc1	44.7 µM (active)
Cc1nn(Cc2ccc(F)cc2)c(C)c1NC(=O)c1noc2c1CCc1ccccc1-2	11.2 µM (active)
O=C1c2ccccc2NC(c2ccccn2)N1NS(=O)(=O)c1ccccc1 (configuration not stated)	inactive
Nc1cc(N2CCCCCC2)c2nonc2c1[N+](=O)[O-]	inactive
Fc1cccc(Cc2noc(CN3CCN(c4cnccn4)CC3)n2)c1	inactive
COc1cccc(Cn2cc(/C=N/NC(=O)c3cc(O)cc(O)c3)c3ccccc32)c1	7.94 µM (active)

SMILES	Potency
CC(C)CCN1NC2(CCC(C)CC2)NC1=S (configuration not stated)	inactive
CCCOC(=O)c1[nH]c2c(c1C)C(=O)CC(c1cccs1)C2 (configuration not stated)	inactive
Cc1cccc(C(=O)OCC(=O)Nc2sc3c(c2C#N)CCC3)c1	inactive
Cc1ccccc1C(=O)OC1OC(=O)C(Cl)=C1Nc1ccccc1 (configuration not stated)	6.31 µM (active)
Cc1cc(C)c(OCCN2CC(C)OC(C)C2)c(Br)c1 (configuration not stated)	inactive
Cc1ccc(-n2c(C)cc(/C=C(\C#N)C(=O)NCC3CCCO3)c2C)cc1 (configuration not stated)	inactive
COc1ccc(C2CC(c3ccc(C)cc3)Nc3ncnn32)cc1 (configuration not stated)	inactive
CCC(CC)C(=O)N1CC(=O)Nc2ccc(Br)cc2C1c1ccccc1 (configuration not stated)	0.891 µM (active)
O=C(NCc1ccccc1Cl)C(=O)NCC1CCCN1S(=O)(=O)c1cccs1 (configuration not stated)	inactive
CCCNS(=O)(=O)c1ccc(CCC(=O)N2CCCC2)cc1	inactive
Cc1ccc(NC(=O)CC2C(=O)N(Cc3ccccc3)C(=S)N2NC(=O)c2cccc(F)c2)c(C)c1 (configuration not stated)	31.6 µM (active)
COc1ccc(C(CC(=O)c2ccccc2)S(=O)(=O)c2ccccc2)cc1 (configuration not stated)	inactive
Cc1cccc(C)c1NC(=O)CS(=O)CC(=O)N1CCN(c2ccccc2)CC1 (configuration not stated)	inactive
COc1ccc(N2CCN(C(=O)CNC(=O)c3ccc(Br)o3)CC2)cc1	inactive
O=c1oc2ccccc2c(CNc2ccccc2)c1[N+](=O)[O-]	inactive
O=C(NCC(c1ccco1)N1CCc2ccccc2C1)c1ccccc1Cl (configuration not stated)	inactive
CC1CCN(C(=O)/C(=C\c2ccccc2F)NC(=O)c2ccccc2)CC1	inactive
CCOc1ccc2[nH]c(C(=O)N/N=C/c3cccc(OC)c3OC)cc2c1	inactive
CC(NC(=O)COC(=O)c1cc(=O)[nH]c2ccccc12)c1ccccc1 (configuration not stated)	inactive
O=C(COC(=O)c1cc(=O)[nH]c2ccccc12)NCc1cccc(Cl)c1	inactive
Cc1ccc(N2C(=O)C(CC(=O)Nc3cccc(F)c3)N(CCc3ccncc3)C2=O)cc1 (configuration not stated)	inactive
O=C(/C=C/c1ccccc1)Oc1coc(CSc2ncccn2)cc1=O	inactive
CCCC(CNC(=O)COC(=O)C1=NNC(=O)CC1)c1ccc(Cl)cc1Cl (configuration not stated)	inactive
CCC1Oc2ccccc2N(CC(=O)NCCCN2CCN(CC)CC2)C1=O (configuration not stated)	inactive
COC(=O)C1(C)NC(c2ccc(F)cc2)C2C(=O)N(c3ccccc3)C(=O)C21 (configuration not stated)	inactive
CC(=O)N1CCN(S(=O)(=O)c2c(F)cc(F)c(Cl)c2F)CC1	inactive

SMILES	Potency
O=C(CCCn1c(=O)oc2ccccc21)Nc1cccnc1	inactive
O=C(Cc1ccccc1)NCC1OCCc2ccccc21 (configuration not stated)	inactive
COCCOC(=O)c1[nH]c2c(c1C)C(=O)CC(c1ccc(OC)cc1)C2 (configuration not stated)	inactive
CCC(C(=O)Nc1ncccn1)(C(F)(F)F)C(F)(F)F	inactive
Cc1ccccc1-c1nc(CS(=O)(=O)CC(=O)NC(C)c2ccccc2)c(C)o1 (configuration not stated)	inactive
CN(C)Cc1c(O)ccc2c(=O)c(-c3ccccc3Cl)coc12	inactive
Cc1ccc(NC(=O)CC2S/C(=N/N=C3\CCCc4ccccc43)NC2=O)cc1 (configuration not stated)	3.16 µM (active)
CC(C)CN(C(=O)COC(=O)c1ccc(Cl)c(N)c1)c1c(N)n(Cc2ccccc2)c(=O)[nH]c1=O	28.2 µM (active)
Cn1c(O)c(C=Nc2ccc3c(c2)CCC3)c(=O)n(C)c1=O	inactive
O=C(CCc1ccccc1F)N1CCN(c2ccccc2)CC1	inactive
CCO/C=C1\C(=O)N(c2ccc(OCC)cc2)C(=O)c2ccccc21	inactive
COC(=O)c1ccc(/C=N/N2C(C)CCCC2C)cc1 (configuration not stated)	inactive
CCCCCn1c(SCCC(C)C)nc2c1c(=O)[nH]c(=O)n2C	inactive
COCCN(CCOC)S(=O)(=O)c1ccc(/C(O)=C(\C#N)c2nc3ccccc3[nH]2)cc1	inactive
CCOC(=O)Cn1c2c(c(-c3ccccc3OC)cc1=O)CCCC2	inactive
CNC(=S)N/N=C/c1cn(Cc2ccc(C)cc2)c2ccccc12	inactive
CC(C)CCN1C(=O)c2ccc(C(=O)Nc3cccc(S(N)(=O)=O)c3)cc2C1=O	inactive
N#CCC(=O)N/N=C/c1cn(Cc2ccc3ccccc3c2)c2ccccc12	inactive
COc1ccc(-n2c(SCC(=O)NCc3ccco3)nnc2-c2c[nH]c3ccccc23)cc1	3.55 µM (active)
CSc1ccc(CCNC(=O)CS(=O)(=O)Cc2nc(-c3ccccc3F)oc2C)cc1	inactive
O=C(CSc1nnc(-c2c[nH]c3ccccc23)n1-c1ccc(F)cc1)NCc1ccco1	inactive
O=C(COC(=O)c1ccccc1SCC(=O)NC1CCCCC1)NC1CCCCC1	inactive
O=C(CSc1nnc(-c2ccncc2)n1C1CCCCC1)Nc1ccccc1	inactive
O=C(O)CCCN1C(=O)c2ccccc2Sc2ncccc21	inactive
CC(C)C(=O)N1CC(=O)Nc2ccc(F)cc2C1c1ccc(F)cc1 (configuration not stated)	inactive
O=S(=O)(c1ccc(Cl)s1)N1CCC2(CC1)OCCO2	inactive

SMILES	Potency
CCOC(=O)c1c(CNCc2ccccc2F)c2sc(C)cc2n1C	inactive
COc1cccc(CNC(=O)CN(C)S(=O)(=O)c2ccc3c(c2)c(=O)n(C)c(=O)n3C)c1	inactive
COc1ccccc1C(=O)COC(=O)COc1ccc(C#N)cc1	inactive
CC1CN(c2nc(-c3ccccc3)nnc2-c2ccccc2)CC(C)O1 (configuration not stated)	inactive
O=C(N[C@@H](Cc1ccccc1)C(=O)OCc1ccccc1)c1nc[nH]c1C(=O)N[C@@H](Cc1ccccc1)C(=O)OCc1ccccc1	inactive
COC(=O)Nc1ccc(S(=O)(=O)N2CCN(CCN3C(=O)C4C5C=CC(C5)C4C3=O)CC2)cc1 (configuration not stated)	inactive
COc1ccc(CNC(=O)CN2C(=O)NC3(CCCc4sccc43)C2=O)cc1 (configuration not stated)	inactive
CCc1ccc(C(=O)NN=C2CCCCCC2)s1	inactive
O=C(NCCc1csc(-c2ccccc2)n1)c1ccccc1F	inactive
CCOc1ccc(N2C(=O)CN(c3cccc4ccccc34)C2=S)cc1	10 µM (active)
O=C(CNC1CCCCC1)NCC1(c2ccccc2)CCCC1	inactive
Cn1c(=NC(=O)c2ccc3c(c2)OCCO3)sc2cc(S(C)(=O)=O)ccc21	inactive
CC(C)c1nc2sc3c(c2c(=O)n1N)CC(C)(C)OC3	inactive
CCOC(=O)N1CCN(C(=O)CSc2nnc(-c3c[nH]c4ccccc34)n2CCOC)CC1	inactive
O=C(c1ccc(Cl)nc1)N1CCN(S(=O)(=O)c2ccc3c(c2)OCCO3)CC1	inactive
CCCn1nc2cc(C(=O)NCc3ccccc3)ccc2c1OCC	inactive
Cc1ccc(NC2=C(Cl)C(=O)OC2OC(=O)c2ccccc2C)cc1 (configuration not stated)	3.98 µM (active)
Cc1ccccc1-c1nc(CS(=O)(=O)CC(=O)N2CCc3ccccc3C2)c(C)o1	11.2 µM (active)
C=C(C)Cn1c(N2CCN(CC)CC2)nc2c1c(=O)[nH]c(=O)n2C	inactive
CCN1CCN(Cc2nc3c(c(=O)n(C)c(=O)n3C)n2CC(=O)c2ccccc2)CC1	1.58 µM (active)
COc1ccc(CCNC(=O)C(=O)NCC2CCCN2S(=O)(=O)c2cccs2)cc1OC (configuration not stated)	31.6 µM (active)
COc1ccc(NC(=O)C(=O)NCC(c2ccco2)N2CCc3ccccc3C2)cc1 (configuration not stated)	28.2 µM (active)
CC1CCCN(Cc2nc3c(c(=O)n(C)c(=O)n3C)n2CC(=O)c2ccccc2)C1 (configuration not stated)	inactive
CC(C)C(=O)Nc1nnc(Sc2ccc(N(C)C)cc2)s1	inactive
